Only some compounds are listed: those with a hit (about 9% of all), similar ones and a draw of the others.
PLK1 PBD block: PLK1 (human) polo-box domain binding inhibition. AID 720504. Plk1 PBD binding of FITC phosphopeptide, fluorescence polarization. Potency, µM, without a hit: max response, negative = inhibition, hits mostly inhibitors. 2.8% of 360,000 active; further: series mostly up to about 57 µM; on the % scale 0 is the no-effect control and ±100 the full control effect; nearly all actives have a fitted effect of over 65% in size
G9a block: blocks human histone lysine methyltransferase G9a | 8.8% of 350,000 active | AID 504332 | Potency, µM (titrated, usually from 102 µM), inactives show at the top dose activity, negative = inhibition, hits mostly inhibitors | Q96KQ7 | G9a H3K9 monomethylation, AlphaScreen, 2 h; further: on the % scale 0 is the no-effect control and ±100 the full control effect; nearly all actives have a fitted effect of over 75% in size
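Quantitative HTS format: methyltransferase activity on a biotin-tagged H3K9 peptide is measured by AlphaScreen, using a rabbit anti-monomethyl-H3K9 antibody with streptavidin donor and anti-IgG acceptor beads. Final levels are 20 nM enzyme, 500 nM peptide, 20 uM SAM; 2 h RT.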
HP1b binding inh: inhibitors of HP1-beta chromodomain binding to methylated histone tails; AlphaScreen HP1-beta / biotin-H3K9me3 peptide binding; Potency, µM (doses to about 114 µM), for the others: at the highest dose activity change, negative = inhibition, actives largely listed as inhibitors; 0.56% of 390,000 active; AID 540317; further: nearly all actives have a fitted effect of over 70% in size
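HP1-beta protein (50 nM final) preincubated 30 min at room temperature with biotinylated H3(1-18)K9me3 peptide (50 nM) in PBS pH 7.4, 0.01% Tween-20, then compound added for 30 min. AlphaScreen streptavidin donor/nickel chelate acceptor beads (10 ug/mL final), 30 min dark, luminescence read.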
JMJD2A Tudor inh: JMJD2A Tudor domain (human) inhibition | AlphaScreen JMJD2A-Tudor / H3K4me3 peptide binding | O75164 | Potency, µM (top dose mostly 114 µM), inactives show top-dose activity change, negative = inhibition, hits mostly inhibitors | 4.4% of 390,000 active; further: on the % scale 0 is the no-effect control and ±100 the full control effect; nearly all actives have a fitted effect of over 50% in size
Target sequence (O75164 whole entry, looked up, the tested form may be a part): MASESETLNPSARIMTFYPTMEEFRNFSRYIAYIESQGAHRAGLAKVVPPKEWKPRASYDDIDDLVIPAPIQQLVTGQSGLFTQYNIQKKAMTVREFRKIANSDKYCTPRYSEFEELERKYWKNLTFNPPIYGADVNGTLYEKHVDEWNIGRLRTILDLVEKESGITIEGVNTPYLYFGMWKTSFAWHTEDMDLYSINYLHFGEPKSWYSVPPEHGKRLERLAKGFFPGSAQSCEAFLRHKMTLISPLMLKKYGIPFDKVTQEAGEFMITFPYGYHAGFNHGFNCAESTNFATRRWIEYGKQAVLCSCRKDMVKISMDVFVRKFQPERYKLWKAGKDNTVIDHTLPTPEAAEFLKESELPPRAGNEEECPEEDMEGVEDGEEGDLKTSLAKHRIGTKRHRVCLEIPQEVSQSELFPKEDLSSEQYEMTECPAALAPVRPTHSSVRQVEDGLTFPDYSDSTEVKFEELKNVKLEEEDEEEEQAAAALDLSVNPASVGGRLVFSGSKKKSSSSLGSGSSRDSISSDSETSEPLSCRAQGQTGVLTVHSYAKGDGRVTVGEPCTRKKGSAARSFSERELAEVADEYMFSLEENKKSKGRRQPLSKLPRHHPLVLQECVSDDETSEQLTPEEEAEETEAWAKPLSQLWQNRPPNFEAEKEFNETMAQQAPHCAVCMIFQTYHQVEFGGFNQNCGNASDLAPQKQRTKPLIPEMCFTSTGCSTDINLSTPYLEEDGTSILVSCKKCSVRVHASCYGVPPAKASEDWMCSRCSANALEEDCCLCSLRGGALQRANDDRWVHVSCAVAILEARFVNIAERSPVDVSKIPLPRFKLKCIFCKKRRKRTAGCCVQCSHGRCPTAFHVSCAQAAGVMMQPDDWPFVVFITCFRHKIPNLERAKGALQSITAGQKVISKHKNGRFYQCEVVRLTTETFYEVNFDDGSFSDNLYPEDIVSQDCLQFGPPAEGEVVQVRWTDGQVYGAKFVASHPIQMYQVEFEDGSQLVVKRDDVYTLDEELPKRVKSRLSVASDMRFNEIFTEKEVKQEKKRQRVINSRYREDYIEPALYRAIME
BAZ2B block: BAZ2B (human) inhibition | Q9UIF8 | AlphaScreen BAZ2B-H3K14Ac peptide displacement | Potency, µM (top dose mostly 114 µM), inactives show at the top dose activity change, negative = inhibition, most hits filed as inhibitors | 4.4% of 360,000 active | AID 504333; further: on the % scale 0 is the no-effect control and ±100 the full control effect; nearly all actives have a fitted effect of over 60% in size
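Complex of BAZ2B and biotin-H3K14Ac (50 nM apiece) forms over 30 min at RT, then faces library compounds up to 110 uM for another 30 min; AlphaScreen beads added, 20 min dark incubation, luminescence read.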
ALOX12 inh: blocks human arachidonate 12S-lipoxygenase. 1.1% of 580,000 active. purified 12hLO, xylenol orange hydroperoxide absorbance. Potency, µM (highest dose often 108 µM), for the others: at the highest dose activity change, negative = inhibition, most hits filed as inhibitors; further: on the % scale 0 is the no-effect control and ±100 the full control effect
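Hydroperoxide product was detected by ferrous iron/xylenol orange as the 573 to 405 nm absorbance ratio. Arachidonic acid at 40 uM (final) was turned over for 30 min at room temperature by 150 nM human 12hLO, pH 7.0 Hepes buffer, after 15 min compound preincubation.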
* hit, by the source's call; i = inactive; ? = inconclusive; . = no result given; [ ] = another dose, or the depositor's remark. The call rests on the fitted dose curve; in most records, active means well fitted curve in the direction sought with a large enough effect; inconclusive means small, poorly fitted or top-dose-only effect, or another doubt; inactive means no such curve, though single readings can be large; an effect the other way counts as inactive or inconclusive. Potency means the concentration at half of the fitted maximal effect.

SMILES | PLK1 PBD block | G9a block | HP1b binding inh | JMJD2A Tudor inh | BAZ2B block | ALOX12 inh
COc1ccc(COC(=O)CCCN=C2NS(=O)(=O)c3ccccc32)cc1F | 6.0% | . | . | . | . | -2.5%
O=C(O)[C@H](Cc1ccccc1)N1C(=O)c2c(Cl)c(Cl)c(Cl)c(Cl)c2C1=O | 26.7µM* | . | 5.0% | -27.9% | -10.9% | -4.2%
O=C(O)C(Cc1ccccc1)n1cccc1 (stereo not given) | ? | 5.6%[59 µM] | 5.8% | -10.3%[11.4 µM] | -35.6% | 0.0%
CCCCC(=O)N1C[C@@H](CO)[C@H](c2nc(C)no2)C1 | . | . | . | . | . | 58.1%
Cc1cc(-c2nc3ncccc3[nH]2)c(C)[nH]1 | . | . | . | . | . | 89.7%[176 µM]
CCC(C)[C@H](NC(=O)N1CC(=O)Nc2ccccc21)C(=O)Nc1ccccc1C (stereo not given in full) | 1.3% | -17.8% | 38.1% | -0.4% | -15.1% | -3.6%
O=S(=O)(Nc1ccc(N2CCOCC2)cc1)c1ccc2ccccc2c1 | -6.5% | 39.8µM* | -22.5% | ? | ? | -8.5%
Cc1ccc(C)c(-c2ccc(=O)n(Cc3cccc(Br)c3)n2)c1 | -8.0% | 154.2% | 69.5% | 64.1% | 59.7% | 322.7%
CCOc1ccc(N2CC(C(=O)Nc3ccc(OC)c(S(=O)(=O)N4CCCCC4)c3)CC2=O)cc1 (stereo not given) | -1.6% | 79.4µM* | 0.0% | -30.2% | -35.9% | -11.3%
COc1ccccc1N1CCN(/N=C/c2cc(OC)c(O)c(OC)c2)CC1 | 10.7% | 12.6µM* | -41.4% | 89.1µM* | ? | -23.6%
CCCOC(=O)CCCCC1SCC(NC(=O)OC)C1NC(=O)OC (stereo not given) | -4.4% | 20.1% | 24.9% | -2.9% | 4.0% | 21.2%
CCOC(=O)COc1ccc2c(=O)cc(-c3ccccc3)oc2c1 | 0.3% | . | 29.8% | -8.7% | 1.8% | i
CC(C)(C)N=C1NN=C(c2ccc(Cl)cc2)CS1 | -12.3% | -1.2%[59 µM] | 0.0% | ? | ? | ?
O=C(CNC1CCCCCC1)c1cccs1 | 29.9µM* | -8.1%[59 µM] | ? | ? | -7.7% | -15.7%
CC(=O)c1cc2c(cc1NS(=O)(=O)c1ccc3c(c1)OCCO3)OCO2 | -2.3% | ? | 0.1% | -6.2% | -34.3% | -2.6%
COc1cccc(C2=CC(c3ccc(N(C)C)cc3)n3ncnc3N2)c1 (stereo not given) | . | 39.8µM* | . | . | 4.2% | .
CC(=O)C1=C(C)NC(SCC(=O)c2ccc(-c3ccccc3)cc2)=C(C#N)C1c1cccnc1 (stereo not given) | . | 15.8µM* | . | . | -21.6% | .
COc1cc(/C=N/Nc2ccc(F)cc2F)cc(OC)c1OC | -11.4% | 1.78µM* | -3.3% | -3.8% | -35.5% | ?
COc1cc(C2C3=C(CCCC3=O)OC3=C2C(=O)CCC3)cc(Cl)c1OCC(=O)O | . | . | . | . | . | -24.8%
COc1cccc(-c2nnc(NC(=O)c3ccc(S(=O)(=O)N4CC(C)OC(C)C4)cc3)o2)c1 (stereo not given) | -3.3% | -9.0% | 35.3% | -20.1% | -36.6% | -3.3%
CCCN1C2CCCC1CC(NC(=O)c1ccc(C(C)(C)C)cc1)C2 (stereo not given) | -16.0% | 11.2% | 36.6% | -11.9% | -15.3% | 0.0%
C(=N\N1CCN(Cc2cccc3ccccc23)CC1)/c1ccco1 | -11.8% | 39.8µM* | 44.7µM* | 56.2µM* | ? | ?
CC#CCN1c2ccccc2[C@]23C[C@@H](C(=O)OC)N(C(=O)c4ccco4)C2=NC(C(=O)OC)=C(C(=O)OC)[C@H]13 | -10.1% | 1.8%[59 µM] | -19.9% | -34.8% | -23.3% | 0.6%
Cc1ccccc1-c1nc(S(=O)(=O)c2ccc(Br)cc2)c(NCc2cccnc2)o1 | -7.1% | -47.7% | 11.8% | -32.5% | -11.8% | 25.5%
Nc1cccc(OCC2CCCO2)c1 (stereo not given) | . | . | . | . | . | 7.08µM*
SMILES | PLK1 PBD block | G9a block | HP1b binding inh | JMJD2A Tudor inh | BAZ2B block | ALOX12 inh
Cc1ccc(N2C(=O)CSCC2=O)cc1 | -4.7% | 7.4%[12.7 µM] | 23.9% | -4.9% | -2.8% | -1.0%
Cc1nc(S/C(=C/c2ccc(-c3ccc(Cl)cc3)o2)C(=O)O)n[nH]1 | -28.4% | -2.9%[59 µM] | 2.4% | -22.2% | 9.5% | 115.7%
Cc1cc(NC(=O)Nc2nnc(N(C)C3CCCCC3)s2)ccc1Br | . | 4.6%[59 µM] | 11.9% | -13.6% | 50.1µM* | 2.2%
COC(=O)c1ccn(CSc2cc(Cl)ccc2Cl)n1 | 23.8µM* | 15.7%[12.7 µM] | 50.0% | 8.8% | 13.1% | -6.1%
CC1(C)CC(NC(=S)NCCN2CCOCC2)CC(C)(C)N1 | . | . | . | . | . | 0.9%
COc1ccc(C2CC(=O)Nc3nc(N)sc32)cc1OCc1ccccc1Cl (stereo not given) | . | . | . | . | . | 1.12µM*
Cc1cccc(N=N/C(=C\O)C(=O)c2cccs2)c1 | -15.5% | 28.2µM* | ? | 25.1µM* | 11.2µM* | ?
C=CCn1c(C)csc1=Nc1ccc(C(C)=O)cc1 | -13.5% | ? | -3.4% | -5.3%[11.4 µM] | 44.7µM* | -4.8%
S=C(c1ccc2c(c1)OCO2)N1CCOCC1 | ? | 31.6µM* | -5.8% | 2.7% | -22.8% | 60.6%
CCC(CO)N=CC1=C(O)CC(C)(C)CC1=O (stereo not given) | 0.7% | 70.8µM* | 19.7% | -10.9% | -1.0% | 0.0%
CCOC(=O)Nc1ccc2c(c1)N(C(=O)CN1CCN(C)CC1)c1ccccc1CC2 | 0.7% | 4.6%[0.501 µM] | 37.3% | -10.6% | -32.5% | 5.01µM*
O=P(CCO)(c1ccccc1)c1ccccc1 | -27.0% | -9.8%[59 µM] | -12.3% | -7.9% | 3.1% | 19.4%
O=C(CCN1C(=O)/C(=C/c2ccccc2Cl)SC1=S)N1CCCC1 | -23.5% | 13.0% | ? | ? | 25.1µM* | -7.6%
Cc1oc(-c2cccs2)nc1CS(=O)CC(=O)NCCCOC(C)C (stereo not given) | -26.9% | ? | 44.8% | -10.5% | 5.3% | ?
C/C(=N\NS(=O)(=O)c1ccc(Cl)c([N+](=O)[O-])c1)c1cc2ccccc2o1 | ? | ? | -8.6% | ? | ? | ?
CCCN(Cc1cccs1)C(=O)Nc1ccc(OC)c(OC)c1 | . | . | . | . | . | -21.1%
COCCN(C(=O)CSc1nc2ccccc2c(=O)n1CCOC)c1c(N)n(Cc2ccccc2)c(=O)[nH]c1=O | -15.5% | ? | 30.5% | -13.6% | 5.3% | 0.2%
CCN(CC)S(=O)(=O)c1ccc(C(=O)Nc2nnc(C(C)C)s2)cc1 | -16.8% | 35.5µM* | 25.2% | -29.2% | -5.2% | 17.8%

Screens: PubChem BioAssay, National Center for Advancing Translational Sciences (NCATS)
